The supplement of paper PMC10646978
± gives the standard deviation.

Assays:
Conditions in all cases: modulator concentration 10 µM
[1] = system: RAW-Dual (murine macrophage reporter line); experiment: NF-kB reporter (SEAP) activity fold change vs agonist alone; higher = enhanced NF-kB activity
Procedure, shortened: (§1)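 Compound reached 10 μM final in each well by pin transfer, onto RAW-Dual murine macrophage reporter cells seeded at 50 000 per well in 384-well plates. After 1 hour at 37 °C, the cells were stimulated overnight with a PRR agonist. SEAP in the supernatant was read with QUANTI-Blue at 620 nm absorbance for NF-κB, and Lucia luciferase was read with QUANTI-Luc luminescence for IRF. Each signal was turned into fold change against the mean agonist-only control on the same plate, and two replicate plates were averaged with propagated errors.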

[2] = system: RAW-Dual (murine macrophage reporter line); experiment: IRF reporter (Lucia luciferase) activity fold change vs agonist alone; higher = enhanced IRF activity
Procedure, shortened: as §1

[3] = system: RAW-Dual (murine macrophage reporter line); experiment: viability score (confluency relative to resting cells, overnight) (fraction); higher = more viable, active = viable (0.7 or more)
Procedure, shortened: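 In 384-well plates, RAW-Dual macrophages received compound at a final 10 μM overnight. Two confluency masks were then made with IncuCyte software from IncuCyte images of all imaged wells. The viability score is defined as confluency relative to resting cells. Passing the cutoff required both masks to lie above 70% of resting cells.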

[4] = agonist: CpG ODN 1826 0.5 ug/mL

Structure (SMILES) | NF-kB reporter [1, 4] | NF-kB reporter ([1]; agonist: LPS 0.1 ug/mL) | NF-kB reporter ([1]; agonist: MPLA […]) | IRF reporter ([2]; agonist: 3'3'-cGAMP 10 ug/mL) | IRF reporter ([2]; agonist: LPS 0.1 ug/mL) | IRF reporter ([2]; agonist: MPLA […]) | viability score [3]
CN(Cc1cnc2nc(N)nc(N)c2n1)c1ccc(C(=O)N[C@@H](CCC(=O)O)C(=O)O)cc1 | 0.668 ± 0.16 | 0.862 ± 0.28 | 0.764 ± 0.045 | 0.612 ± 0.049 | 1.02 ± 0.35 | 0.993 ± 0.16 | 0.574 (inactive)
CC(C)NCC(O)COc1cccc2ccccc12 (configuration not stated) [Prestw-1075] | 1.02 ± 0.064 | 0.92 ± 0.11 | 1.05 ± 0.043 | 0.896 ± 0.032 | 0.929 ± 0.071 | 0.918 ± 0.09 | 0.985 (active)
Nc1ncnc2c1nc(S)n2C1OC(CO)C(O)C1O (configuration not stated) | 0.775 ± 0.061 | 0.9 ± 0.082 | 0.951 ± 0.11 | 0.957 ± 0.051 | 1.15 ± 0.067 | 1.27 ± 0.14 | 1.02 (active)
COc1ccc(C)c2sc(NC(=O)c3ccco3)nc12 | 1.18 ± 0.089 | 0.847 ± 0.068 | 1.11 ± 0.031 | 0.863 ± 0.078 | 0.845 ± 0.061 | 0.882 ± 0.073 | 0.971 (active)
CN1CCN(CCCN2c3ccccc3Sc3ccc(S(=O)(=O)N(C)C)cc32)CC1 [Prestw-149] | 0.413 ± 0.053 | 0.958 ± 0.052 | 1.82 ± 0.044 | 0.936 ± 0.051 | 0.851 ± 0.078 | 1.55 ± 0.16 | 0.149 (inactive)
COC(=O)C1=CN(CC2CCCO2)C=C(C(=O)OC)C1c1ccsc1 (configuration not stated) | 0.898 ± 0.087 | 0.845 ± 0.057 | 1.12 ± 0.13 | 0.895 ± 0.041 | 1.41 ± 0.082 | 1.43 ± 0.18 | 1.01 (active)
Clc1ccccc1C=NNc1nc(-c2ccccc2)cc(-c2ccccc2)n1 | 1.15 ± 0.11 | 1.1 ± 0.073 | 1.79 ± 0.07 | 1.2 ± 0.23 | 1.04 ± 0.065 | 1.65 ± 0.29 | 1 (active)
CC(C)Sc1ccc(CC(=O)Nc2cnoc2)cc1 | 0.869 ± 0.044 | 1.01 ± 0.09 | 1.15 ± 0.095 | 0.848 ± 0.051 | 1.01 ± 0.24 | 1.1 ± 0.4 | 0.912 (active)
CCn1c(=O)c2c(nc(/C=C/c3ccc(OC)c(OC)c3)n2C)n(CC)c1=O | 1.56 ± 0.31 | 1.27 ± 0.33 | 1.14 ± 0.094 | 0.721 ± 0.044 | 1.21 ± 0.27 | 1.32 ± 0.26 | 0.986 (active)
NC(=O)c1ncn([C@@H]2O[C@H](CO)[C@@H](O)[C@H]2O)c1O | 0.723 ± 0.23 | 1.08 ± 0.069 | 0.898 ± 0.05 | 1.02 ± 0.085 | 1.04 ± 0.086 | 1.16 ± 0.094 | 0.998 (active)
Clc1ccc(-c2nc(N3CCCCC3)nc3ccccc23)cc1 | 0.444 ± 0.033 | 0.975 ± 0.051 | 1.09 ± 0.041 | 0.839 ± 0.047 | 0.953 ± 0.073 | 1.39 ± 0.12 | 0.993 (active)
CSc1nc2cccc(F)c2c(=O)n1C1CC1 | 1.06 ± 0.078 | 1.02 ± 0.093 | 1.18 ± 0.076 | 1.09 ± 0.051 | 1.31 ± 0.25 | 1.52 ± 0.38 | 0.67 (inactive)
Cc1ccccc1C(=O)Nc1ccc(C(=O)N2CCCC(O)c3cc(Cl)ccc32)c(C)c1 (configuration not stated) | 1.02 ± 0.2 | 1.09 ± 0.15 | 0.92 ± 0.056 | 0.601 ± 0.019 | 1.04 ± 0.29 | 1.07 ± 0.13 | 0.998 (active)
O=C(Nc1ccncc1)c1ccc(OCC2CCOCC2)nc1 | 1.15 ± 0.063 | 1.39 ± 0.12 | 1.28 ± 0.082 | 1.22 ± 0.083 | 1.28 ± 0.11 | 1.24 ± 0.34 | 0.996 (active)
c1cncc(CSc2ccc(-c3ccncc3)nn2)c1 | 0.532 ± 0.17 | 0.711 ± 0.071 | 0.919 ± 0.062 | 0.53 ± 0.037 | 0.647 ± 0.079 | 0.58 ± 0.13 | 0.892 (active)
O=C(Nc1ccc([N+](=O)[O-])cc1)Nc1ccc(Cl)cn1 | 0.838 ± 0.065 | 0.942 ± 0.074 | 0.986 ± 0.14 | 0.893 ± 0.041 | 1.39 ± 0.1 | 1.61 ± 0.14 | 1 (active)
O=C(NCC1(c2ccc(F)cc2)CCOCC1)c1cnc2ccccc2n1 | 1.01 ± 0.05 | 1.1 ± 0.094 | 1.02 ± 0.12 | 1.08 ± 0.06 | 1.2 ± 0.093 | 1.42 ± 0.12 | 1.01 (active)
NC(=O)c1cccc2cn(-c3ccc([C@@H]4CCCNC4)cc3)nc12 | 0.187 ± 0.014 | 0.573 ± 0.051 | 0.85 ± 0.072 | 0.508 ± 0.051 | 0.559 ± 0.07 | 0.977 ± 0.088 | 0.887 (active)
COc1cc(C=Nc2ccc(-c3ccc(N=Cc4cc(OC)c(OC)cc4[N+](=O)[O-])cc3)cc2)c([N+](=O)[O-])cc1OC | 0.742 ± 0.19 | 1.02 ± 0.065 | 1.02 ± 0.1 | 0.769 ± 0.1 | 1.03 ± 0.084 | 1.01 ± 0.41 | 1.01 (active)
O=C(Cn1cnc(-c2ccc(F)cc2)cc1=O)N1CCOCC1 | 0.891 ± 0.06 | 1.07 ± 0.13 | 1.18 ± 0.075 | 1.04 ± 0.047 | 1.3 ± 0.27 | 1.44 ± 0.45 | 0.99 (active)
CN(C(=O)c1cncc(F)c1)C1CN(c2ccc3nnc(C4CC4)n3n2)C1 | 0.937 ± 0.055 | 0.988 ± 0.078 | 0.83 ± 0.082 | 0.956 ± 0.087 | 0.991 ± 0.14 | 0.859 ± 0.4 | 1 (active)
CN1CCN(c2ccc(-c3cccc(NC(=O)COc4ccc(Cl)cc4)c3)nn2)CC1 | 0.24 ± 0.029 | 0.966 ± 0.053 | 0.891 ± 0.021 | 0.572 ± 0.032 | 0.946 ± 0.057 | 0.966 ± 0.081 | 0.97 (active)
CC(C)NNC(=O)c1ccncc1 [Prestw-176] | 1.04 ± 0.078 | 1.06 ± 0.088 | 1.02 ± 0.022 | 1.02 ± 0.068 | 0.958 ± 0.083 | 1.01 ± 0.093 | 0.997 (active)
Cn1ncc(Cl)c1-c1cc(C(=O)N[C@H](CN)Cc2ccc(F)c(F)c2)oc1Cl | 1.13 ± 0.34 | 1.49 ± 0.11 | 1.48 ± 0.14 | 0.363 ± 0.014 | 0.597 ± 0.064 | 0.827 ± 0.079 | 0.661 (inactive)
Nc1nc2ccc(OC(F)(F)F)cc2s1 | 0.955 ± 0.13 | 1.09 ± 0.3 | 1.02 ± 0.059 | 1.07 ± 0.044 | 1.15 ± 0.24 | 0.928 ± 0.14 | 0.965 (active)
CCN(CC)CCN1C(=O)C(O)=C(C(=O)c2ccc(C)cc2)C1c1ccccc1 (configuration not stated) | 0.996 ± 0.078 | 0.974 ± 0.064 | 0.893 ± 0.041 | 0.827 ± 0.059 | 0.999 ± 0.11 | 0.896 ± 0.2 | 0.996 (active)
